# Reference: the supplement of paper PMC9262897, “Low-cost anti-mycobacterial drug discovery using engineered E. coli” (Nature Communications, 2022)
# Structures can show the parent of a compound that is named as a salt. ± gives the standard deviation of the averaged measurements.
# Test system: E. coli TESEC Mtb Alr
# Assay: growth (OD600 after 10 h); higher = more growth (less inhibition)
# Details: compound 0.1 mM
# Procedure: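 TESEC Mtb Alr E. coli, or the Alr+ wild-type control, in 384-well plates with Prestwick library compounds at 0.1 mM and 1% DMSO, across arabinose induction levels of 1E3 to 1E7 nM. Growth is read as OD600 after 10 h at 37 °C in triplicate biological replicates.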
# [1] = arabinose 1000 nM, raw OD600 reference: median of DMSO wells 0.294, cell-free background 0.041
# [2] = arabinose 10000 nM, raw OD600 reference: median of DMSO wells 0.264, cell-free background 0.041
# [3] = arabinose 100000 nM, raw OD600 reference: median of DMSO wells 0.201, cell-free background 0.041
# [4] = arabinose 1000000 nM, raw OD600 reference: median of DMSO wells 0.193, cell-free background 0.041
# [5] = arabinose 10000000 nM, raw OD600 reference: median of DMSO wells 0.146, cell-free background 0.041
SMILES,growth [1],growth [2],growth [3],growth [4],growth [5]
CN(C)CCCO[C@@H]1[C@H]2OC(C)(C)O[C@H]2O[C@@H]1[C@H](O)CO [Amiprilose hydrochloride],0.304 ± 0.024,0.262 ± 0.0085,0.196 ± 0.0086,0.185 ± 0.0074,0.137 ± 0.003
Clc1cnccn1 [2-Chloropyrazine],0.03733 ± 0.00025,0.0408 ± 0.0011,0.11 ± 0.0059,0.112 ± 0.0027,0.196 ± 0.0073
CCCSc1ccc2[nH]c(NC(=O)OC)nc2c1 [Albendazole],0.274 ± 0.021,0.255 ± 0.0036,0.211 ± 0.031,0.1462 ± 0.00096,0.137 ± 0.0025
CC(C(=O)O)c1ccc(-c2ccccc2)c(F)c1 (stereo not given) [Flurbiprofen],0.239 ± 0.014,0.23 ± 0.0069,0.168 ± 0.0089,0.161 ± 0.0092,0.1346 ± 0.00075
CC(=O)N(O)CCCCCNC(=O)CCC(=O)N(O)CCCCCNC(=O)CCC(=O)N(O)CCCCCN [Deferoxamine mesylate],0.054 ± 0.0048,0.0561 ± 0.0031,0.0487 ± 0.0017,0.0567 ± 0.0044,0.0625 ± 0.00017
Nc1ccn([C@@H]2O[C@H](CO)[C@@H](O)C2(F)F)c(=O)n1 [Gemcitabine],0.208 ± 0.012,0.193 ± 0.029,0.126 ± 0.012,0.116 ± 0.0036,0.164 ± 0.003
CC(=O)O[C@]1(C(C)=O)CC[C@H]2[C@@H]3C=C(C)C4=CC(=O)CC[C@]4(C)[C@H]3CC[C@@]21C [Megestrol acetate],0.285 ± 0.024,0.266 ± 0.013,0.16 ± 0.003,0.164 ± 0.0052,0.163 ± 0.016
CNCC[C@@H](Oc1ccccc1C)c1ccccc1 [Tomoxetine hydrochloride],0.254 ± 0.0027,0.272 ± 0.0044,0.211 ± 0.019,0.139 ± 0.0019,0.173 ± 0.0034
